Common to all, as to test: NCI-60 one-dose screen, 48 h (100 = growth as untreated, 0 = no growth, -100 = all killed)
The subject of one assay is NCI-H23 lung. The following applies: 10 µM unless noted.
The next assay relates to NCI-H226 lung. To be noted: 10 µM unless noted.
In the next assay the test system is HOP-62 NSCLC. To be noted: 10 µM unless noted.
The test system of the next assay is HOP-92 NSCLC. To be noted: 10 µM.
Another assay has as its system NCI-H522 lung. The following applies: 10 µM.
The next assay concerns A549/ATCC NSCLC. The following applies: 10 µM unless noted.
A further assay relates to 786-0 renal. The following applies: 10 µM unless noted.
In the next assay the test system is NCI-H322M lung. To be noted: 10 µM unless noted.
For another assay, the system named is NCI-H460 lung. To be noted: 10 µM unless noted.
The test system of the next assay is COLO 205 colon. The following applies: 10 µM unless noted.

Several values for one entry are separate records, joined by “and”; a condition that tells them apart may be missing. Identical values can stand only once. This is part of a sample that, as a whole, favours compounds with a hit. Of some 83,000 tested, about 20% had one in any assay.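 A percent growth of 40 corresponds to 60% growth inhibition; 0 means no net growth; -100 means all cells died. Active threshold: below 10.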 Activity calls are given as the source filed them. Where a SMILES comes first, the peptide text is derived from it.

Results on 12 compounds are retold here after PubChem BioAssay (NCI).

For `Nc1ncnc2c1ncn2C1OC(COP(=O)(O)O)C(O)C1O` (centres undefined), the growth in the assay with NCI-H23 lung is 110% (inactive); in the assay on NCI-H226 lung, 113% (inactive); in the assay on HOP-62 NSCLC it was 115% (inactive); with HOP-92 NSCLC, 103% (inactive); with NCI-H522 lung, 114% (inactive); in the assay with A549/ATCC NSCLC, 114% (inactive). The growth in the assay with 786-0 renal is 105% (inactive).

As to `CC(=O)OC(C)C(=O)NCC(C)O` (centres undefined), the growth in the assay on NCI-H23 lung is 100% (inactive); with NCI-H322M lung, 90.7% (inactive); in the assay with HOP-62 NSCLC it was 100% (inactive); in the assay on HOP-92 NSCLC it was 98% (inactive); in the assay on NCI-H522 lung, 109% (inactive); with A549/ATCC NSCLC, 108% (inactive). In the assay on 786-0 renal, the growth was 94.9% (inactive).

For `Oc1ccc(Cc2ccccc2Cl)c(O)c1`, the growth was 89.5% (inactive) in the assay on NCI-H23 lung; 86.5% (inactive) in the assay with NCI-H322M lung; 91.9% (inactive) in the assay on HOP-62 NSCLC; 101% (inactive) with NCI-H460 lung; 89.4% (inactive) in the assay on HOP-92 NSCLC; 94.7% (inactive) with NCI-H522 lung. The growth is 98.8% (inactive) in the assay with A549/ATCC NSCLC, 102% (inactive) in the assay on 786-0 renal and 106% (inactive) in the assay with COLO 205 colon.

Regarding `C/C(=C\c1ccccc1)c1ccccn1`, the growth in the assay with NCI-H226 lung was 90.9% (inactive); in the assay with NCI-H322M lung, 96.8% (inactive); with HOP-62 NSCLC, 105% (inactive); in the assay with NCI-H460 lung, 105% (inactive); in the assay with HOP-92 NSCLC, 105% (inactive); with NCI-H522 lung it was 109% (inactive). Moreover, the figures for the growth with A549/ATCC NSCLC and in the assay with 786-0 renal were 115% (inactive) and 104% (inactive), respectively.

Consider `Cn1cnc([N+](=O)[O-])c1Sc1ncn[nH]1`, for which the growth in the assay with NCI-H23 lung was 91.7% (inactive); in the assay on NCI-H226 lung, 102% (inactive); in the assay with NCI-H322M lung, 101% (inactive); with HOP-62 NSCLC, 96.9% (inactive); in the assay on NCI-H460 lung it was 115% (inactive); in the assay on HOP-92 NSCLC it was 101% (inactive). The results for the growth in the assay on NCI-H522 lung, in the assay with A549/ATCC NSCLC and in the assay on 786-0 renal were 82.9% (inactive), 99.4% (inactive) and 102% (inactive), respectively.

Regarding `Nc1nc(N)c2[nH]cnc2n1`, the growth is 88.6% (inactive) in the assay on NCI-H23 lung; 102% (inactive) with NCI-H226 lung; 111% (inactive) in the assay with NCI-H322M lung; 88.7% (inactive) in the assay with HOP-62 NSCLC; 78.5% (inactive) with HOP-92 NSCLC; 50.6% (inactive) in the assay on NCI-H522 lung. Besides, the growth in the assay on A549/ATCC NSCLC is 80.2% (inactive); in the assay with 786-0 renal, 91.8% (inactive).

For the compound `c1ccc(CNCCNCc2ccccc2)cc1`, the growth in the assay with NCI-H23 lung is 117% (inactive); with NCI-H226 lung, 90.4% (inactive); in the assay on NCI-H322M lung it was 106% (inactive); in the assay on HOP-62 NSCLC it was 98.8% (inactive); with NCI-H460 lung, 104% (inactive); in the assay on HOP-92 NSCLC it was 80.6% (inactive). In addition, the growth is 106% (inactive) with NCI-H522 lung, 101% (inactive) in the assay on A549/ATCC NSCLC, 107% (inactive) in the assay on 786-0 renal and 109% (inactive) in the assay with COLO 205 colon.

As for `COc1ccc(N/C=C/C2=[N+](C)c3ccccc3C2(C)C)c(OC)c1`, the growth is 83% (inactive) in the assay on NCI-H226 lung; 102% (inactive) in the assay on NCI-H322M lung; 92.7% (inactive) with HOP-62 NSCLC; 96.3% (inactive) with NCI-H460 lung; 69.5% (inactive) in the assay with HOP-92 NSCLC; 89.9% (inactive) in the assay with NCI-H522 lung. The growth in the assay on A549/ATCC NSCLC is 92.9% (inactive); with 786-0 renal, 88.9% (inactive).

`N#CC(C#N)N=Nc1ccc(Cl)cc1`: the growth in the assay on NCI-H23 lung is 36.5% (inactive); with NCI-H226 lung it was 75.1% (inactive); with NCI-H322M lung, 93.2% (inactive); in the assay with HOP-62 NSCLC, 84.9% (inactive); in the assay with HOP-92 NSCLC it was -15.1% (active); with NCI-H522 lung, -12.4% (active). For the same compound, the growth in the assay on A549/ATCC NSCLC was 105% (inactive); with 786-0 renal it was 59% (inactive).

For `c1ccc(-c2nc3ccccc3s2)cc1`, the growth with NCI-H23 lung is 88.2% (inactive); in the assay on NCI-H322M lung, 81.1% (inactive); in the assay on HOP-62 NSCLC it was 76.3% (inactive); in the assay with HOP-92 NSCLC it was 82.4% (inactive); with A549/ATCC NSCLC, 105% (inactive); in the assay with 786-0 renal, 105% (inactive). For the same compound, the growth with COLO 205 colon is 110% (inactive).

With `O=C1OC(C(O)C(O)CO)C(O)=C1O` (centres undefined), the growth in the assay with NCI-H23 lung is 113% (inactive) and 98.1% (inactive); in the assay with NCI-H226 lung, 100% (inactive); in the assay with NCI-H322M lung, 111% (inactive) and 97.3% (inactive); in the assay with HOP-62 NSCLC it was 94.4% (inactive) and 88.1% (inactive); with HOP-92 NSCLC, 89.5% (inactive); in the assay with NCI-H522 lung, 8.89% (active) and 80% (inactive). For the same compound, the growth with A549/ATCC NSCLC is 104% (inactive) and 74.9% (inactive); with 786-0 renal, 95% (inactive) and 97.2% (inactive); with COLO 205 colon it was 101% (inactive) and 96.9% (inactive).

For `NC(Cc1ccccc1)C(=O)NC(Cc1ccccc1)C(=O)O` (stereo not drawn) (H-Phe-Phe-OH; configuration not given here), the growth in the assay on NCI-H23 lung was 97.1% (inactive) and 105% (inactive); in the assay on NCI-H226 lung, 95.6% (inactive) and 93% (inactive); in the assay with NCI-H322M lung, 94.6% (inactive) and 100% (inactive); in the assay on HOP-62 NSCLC it was 91.1% (inactive) and 100% (inactive); with NCI-H460 lung, 104% (inactive); in the assay with HOP-92 NSCLC, 97.6% (inactive). For the same compound, the growth with NCI-H522 lung is 87.3% (inactive) and 99.4% (inactive); in the assay on A549/ATCC NSCLC, 90.2% (inactive) and 101% (inactive); with 786-0 renal, 111% (inactive) and 104% (inactive).
